A selection: hits, their analogues and other compounds. The true share with any hit is near 3.4%.
HGIII-sPLA2 inh – Blocks human group III sPLA2 activity; Q9NZ20; QFRET BODIPY PC-A2 liposome hydrolysis, fluorescence; inhibition, % at 12.2 µM; hit rate 0.56% among 370,000;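 active = inhibition above mean plus 3 SD of compounds lying within the high and low control bounds, cut at about 19% in these data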;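 also: 0% = median of test compound wells and 100% = no enzyme DMSO wells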
ADAM17 inh – ADAM17 inhibition, QFRET primary screen; recombinant ADAM17, EDANS/DABCYL FRET peptide cleavage; inhibition, % at 6.95 µM; hit rate 0.83% among 370,000; AID 720648;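 active = inhibition above the mean of compounds lying between control limits plus 3 SD, set per campaign, cut at about 8.5% in these data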;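 also: 0% = DMSO-only wells as the low control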
ADAM10 inh – ADAM10 inhibition, QFRET primary screen; inhibition, % at 7 µM; O14672; recombinant ADAM10, EDANS/DABCYL FRET peptide cleavage, 3 h; hit rate 0.62% among 370,000; AID 720582;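 active = inhibition above a per-campaign cutoff equal to the mean of compounds falling between control-based bounds plus 3 SD, cut at about 20% in these data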;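 also: 0% = DMSO wells while the 100% control is not disclosed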
PLC-gamma1 inh – inhibitors of human phospholipase C gamma1; purified PLC-gamma1, fluorogenic substrate, fluorescence; inhibition, % at 12.2 µM; hit rate 0.84% among 370,000; P19174; in the data active = inhibition above about 9.5%
Target sequence (P19174 whole entry, looked up): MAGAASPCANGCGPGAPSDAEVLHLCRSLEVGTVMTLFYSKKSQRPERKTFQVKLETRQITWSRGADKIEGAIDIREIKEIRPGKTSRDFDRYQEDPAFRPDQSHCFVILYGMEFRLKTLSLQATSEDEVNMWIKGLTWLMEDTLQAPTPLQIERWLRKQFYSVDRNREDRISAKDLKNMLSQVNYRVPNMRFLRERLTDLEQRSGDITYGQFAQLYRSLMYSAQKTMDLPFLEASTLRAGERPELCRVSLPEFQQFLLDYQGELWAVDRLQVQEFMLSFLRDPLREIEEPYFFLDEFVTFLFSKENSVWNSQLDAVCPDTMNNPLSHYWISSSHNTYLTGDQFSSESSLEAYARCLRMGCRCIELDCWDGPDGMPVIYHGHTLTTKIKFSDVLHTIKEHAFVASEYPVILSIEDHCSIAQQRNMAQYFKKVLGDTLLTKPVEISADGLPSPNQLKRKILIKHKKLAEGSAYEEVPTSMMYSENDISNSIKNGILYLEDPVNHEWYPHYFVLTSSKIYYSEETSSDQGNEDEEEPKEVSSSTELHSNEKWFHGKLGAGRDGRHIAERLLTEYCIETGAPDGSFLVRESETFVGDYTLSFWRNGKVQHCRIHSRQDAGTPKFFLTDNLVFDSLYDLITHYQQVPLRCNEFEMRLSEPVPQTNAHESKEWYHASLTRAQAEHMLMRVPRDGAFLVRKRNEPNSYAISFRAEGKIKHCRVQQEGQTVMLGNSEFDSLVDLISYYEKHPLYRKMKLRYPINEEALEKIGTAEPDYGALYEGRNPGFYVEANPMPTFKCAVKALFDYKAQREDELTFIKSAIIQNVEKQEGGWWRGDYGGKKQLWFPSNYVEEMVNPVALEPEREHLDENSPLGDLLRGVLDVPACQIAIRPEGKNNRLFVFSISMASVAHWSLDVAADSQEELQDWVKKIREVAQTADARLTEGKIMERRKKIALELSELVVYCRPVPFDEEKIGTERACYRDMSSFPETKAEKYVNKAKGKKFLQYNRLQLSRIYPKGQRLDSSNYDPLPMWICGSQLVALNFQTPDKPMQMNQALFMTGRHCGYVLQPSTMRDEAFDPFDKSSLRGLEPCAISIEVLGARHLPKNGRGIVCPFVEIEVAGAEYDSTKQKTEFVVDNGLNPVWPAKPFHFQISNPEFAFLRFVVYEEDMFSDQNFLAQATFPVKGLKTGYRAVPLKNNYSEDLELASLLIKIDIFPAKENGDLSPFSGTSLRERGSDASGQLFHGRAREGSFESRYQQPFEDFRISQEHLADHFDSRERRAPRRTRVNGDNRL
PLCb3 inh – inhibitors of human phospholipase C beta3. Q01970. Purified PLC-beta3, fluorogenic substrate, fluorescence. inhibition, % at 12.2 µM. hit rate 0.18% among 370,000. AID 720704; in the data active = inhibition above about 11%;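 also: 0% = median of compound wells on plate and 100% = full blocker control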
proKLK7 act – proKLK7 (human) activation, primary screen; P49862; purified proKLK7, EDANS-DABCYL substrate fluorescence; 100% is mature enzyme control, 0% vehicle; activation, % at 7 µM; hit rate 0.9% among 370,000; AID 652039;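 active = activation above the mean of all tested compounds plus 3 SD, computed per campaign excluding outliers beyond control limits, cut at about 13% in these data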
* marks the source's active call; other numbers are inactive results; i = inactive; . = no result given.

SMILES | HGIII-sPLA2 inh | ADAM17 inh | ADAM10 inh | PLC-gamma1 inh | PLCb3 inh | proKLK7 act
COc1cc2c(cc1OC)C(c1cccs1)N(C(=O)c1cccnc1)CC2 (stereo not drawn) | 2 | -4 | 4 | 9.9* | 4 | 0
O=C(N/C(=C\c1ccc(Cl)cc1)C(=O)N1CCOCC1)c1ccc([N+](=O)[O-])cc1 | -7 | 3 | 8 | 15* | -4 | 0
CCc1cc2c(SCC(=O)c3ccc(Cl)s3)ncnc2s1 | -13 | -65 | 6 | 10* | 0 | 0
Cc1oc2ccc(OC(C(=O)O)c3ccccc3)cc2c1C(=O)O (stereo not drawn) | 0 | -1 | 1 | 9.9* | 6 | 0
C[C@H](CO)N1C[C@H](C)[C@@H](CN(C)Cc2ccccc2)OCCCC[C@H](C)Oc2ccc(N(C)C)cc2C1=O | 17 | -6 | 3 | -2 | -12 | -2
COCCN(CCOC)C(=O)Nc1ccc(Cl)cc1 | 10 | 4 | -8 | 0 | -5 | 0
O=C(O)CC1(CC(=O)Nc2ccc3sccc3c2)CCCCC1 | 10 | -2 | -10 | -2 | -5 | 0
CCCCNC(=O)CSc1nc2ccsc2c(=O)n1C1CCN(C(=O)OCC)CC1 | 6 | 0 | 20* | 5 | 6 | -1
CCOC(=O)N1CCN(C(=O)c2ccc3c(c2)N(CC)CCS3)CC1 | -1 | -54 | -206 | -428 | i | 14*
O=C(CNCc1ccccc1[N+](=O)[O-])N1CCC2(CC1)OCCO2 | 4 | 0 | 0 | -4 | -5 | -1
C=CCN=C1NC(c2cccc(F)c2)C(C(=O)OC)=C(C)N1Cc1cccc(C(F)(F)F)c1 (stereo not drawn) | -15 | 0 | 1 | 1 | 1 | 0
O=C(OCc1ccccc1)N1CCC2CC1c1cc(N3CCN(C(=S)NCCc4ccccc4)CC3)ccc12 (stereo not drawn) | -1 | 1 | -4 | 3 | 5 | -1
CC(C)Oc1ccc(C(CCN)C2CCCCC2)cc1 (stereo not drawn) | 9 | -1 | -2 | 12* | -4 | 0
O=C(C[C@@H]1C[C@@H]2c3cc(NS(=O)(=O)c4ccc(F)cc4)ccc3O[C@@H]2[C@H](CO)O1)NCc1ccc(Oc2ccccc2)cc1 | -28 | -2 | 5 | 9.6* | -3 | 1
CN(C)c1ccc(C(O)c2cc3ccccc3s2)cc1 (stereo not drawn) | 14 | 10* | 13 | -5 | -11 | 0
O=C(NC1CCCCCC1)c1ccc([N+](=O)[O-])s1 | 1 | -2 | -6 | -1 | -6 | 0
COc1nc(Nc2nc3ccccc3c(=O)[nH]2)nc2ccc(C)cc12 | -1 | 0 | 10 | 14* | 7 | 0
C#CCCCN([C@@H](CC(C)C)C(=O)OC)S(=O)(=O)c1ccccc1Br | 1 | 8.6* | 14 | -1 | 0 | 0
O=C1C=CC(=O)N1c1ccc(OC(F)F)cc1 | 20* | -3 | -9 | 7 | -10 | 0
CC(C)Sc1nnc(Cn2c(=O)sc3ccccc32)n1-c1ccccc1 | -3 | -2 | -3 | 2 | 3 | 1
O=C(COC(=O)CNC(=O)c1ccccc1F)NC12CC3CC(CC(C3)C1)C2 | -10 | -6 | 0 | 12* | -2 | 1
CC(C)C[C@H]1CN([C@@H](Cc2ccc(O)cc2)CN2CCC[C@@H]2CN2C(=O)C(=O)NC[C@@H]2Cc2ccccc2)C(=O)C(=O)N1CC1CCCCC1 | -29 | 4 | 1 | 13* | 5 | 0
COc1ccc(NC(=O)C2CCCN(S(=O)(=O)c3ccccc3)C2)c(OC)c1 (stereo not drawn) | 1 | 0 | 6 | 12* | -2 | 0
CCCCC(=O)N[C@H]1CC[C@@]23CCCN2C(=O)CCC[C@H]3[C@H]1CCC | -2 | 0 | -3 | 0 | 3 | .
Cc1ccc2c(c1)C1CN(C)CCC1N2C(=O)COc1ccccc1F (stereo not drawn) | -1 | 0 | 0 | -1 | -6 | 0
COC(=O)C1=C(C)N(C)C(=NCc2ccc3c(c2)OCO3)NC1c1cccc(F)c1 (stereo not drawn) | 0 | 3 | -4 | 3 | 6 | 0
